According to PubChem BioAssay AID651719 (The Scripps Research Institute Molecular Screening Center, 2012):
Hit rate of the full screen: of about 360,000 compounds, about 1,600 (0.44%) were called active. This is one part of a sample in which actives are shown more often than they occur. A number with no mark means an inactive call.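 The calls were made as follows: active = inhibition above the screen-wide average plus 3 SD (cut at about 13% in these data); inactive = the rest.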

biological target: Galanin receptor type 3 (Homo sapiens) (UniProt O60755); assay: blockers of human galanin receptor 3 – cell-based, fluorescence readout, primary screen (AID 651719); details: HEK293 GalR3-CNG cAMP membrane potential fluorescence; at 3 µM; hits give high values; galR3 body fused to GalR1 C-terminus;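 also: forskolin and galanin both at EC90 stimulate the cells; cAMP rise reported by CNG channel membrane potential dye signal; 0% = forskolin plus galanin with DMSO and 100% = forskolin alone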
Sequence (O60755 1-299 limits assumed): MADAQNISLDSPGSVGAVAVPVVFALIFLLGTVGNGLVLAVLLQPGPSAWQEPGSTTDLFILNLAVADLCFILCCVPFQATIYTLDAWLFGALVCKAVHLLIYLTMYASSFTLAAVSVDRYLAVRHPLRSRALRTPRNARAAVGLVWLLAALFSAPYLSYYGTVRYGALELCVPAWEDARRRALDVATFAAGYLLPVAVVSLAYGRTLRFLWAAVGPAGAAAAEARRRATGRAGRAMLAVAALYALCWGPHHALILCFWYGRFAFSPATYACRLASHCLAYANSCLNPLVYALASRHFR

**Q.** How did the inhibition turn out when COc1cccc(CNC(=O)[C@H]2CCCN2C(=O)[C@H]2CCCN2C(=O)c2ccc(F)cc2)c1 was run?
**A.** -5.33%

**Q.** With COc1ccc(-c2ccc3c(n2)CCCN3S(=O)(=O)c2ccc(C)cc2)cc1 as the compound, how does the inhibition read?
**A.** -6.68%

**Q.** With Cc1cc(Br)cn2c(Cc3ccccc3C(F)(F)F)c(-c3ccc(C#N)cc3)nc12 as the compound, how does the inhibition read?
**A.** -0.22%

**Q.** How did the inhibition turn out when COCCCNC(=O)C[C@H]1C[C@@]2(C(=O)OC)C(=C[C@H](C(C)(C)C)O[C@@H]2C)N(Cc2ccc3c(c2)OCO3)C1=O was run?
**A.** -0.33%

**Q.** Which inhibition does the source give for COc1ccc(S(=O)(=O)Nc2ccc3c(c2)C(=O)N([C@H](C)CO)C[C@H](C)[C@@H](CN(C)C)OCCCC[C@H](C)O3)cc1 here?
**A.** -6.44%

**Q.** How did the inhibition turn out when COC(=O)C1=C(C)N(Cc2ccccc2C(F)(F)F)C(=NCC2CC2)NC1c1cccc(Cl)c1 (stereo not drawn) was run?
**A.** -5.91%

**Q.** How did the inhibition turn out when CC(C)c1c(C(=O)N/N=C/c2ccccc2C(=O)O)nnn1-c1nonc1N was run?
**A.** -9.07%

**Q.** Which inhibition does the source give for COC(=O)C1=C(C)N(Cc2cccc(C(F)(F)F)c2)C(=NCc2cccc(C(F)(F)F)c2)NC1c1ccccc1C(F)(F)F (stereo not drawn) here?
**A.** -1.24%

**Q.** With CCOc1ccc(C(C)=O)cc1COC(=O)c1cnc(Cl)c(Cl)c1 as the compound, how does the inhibition read?
**A.** 13.8% (active)

**Q.** How did the inhibition turn out when COC(=O)CNC(=O)c1ccccc1[N+](=O)[O-] was run?
**A.** -2.07%

**Q.** COc1cc(Cl)c(C)cc1NC(=O)[C@@H]1CCCN1C(=O)c1cccs1 was tested. Which inhibition did it give?
**A.** 14% (active)

**Q.** Which inhibition does the source give for CCOc1ccc(Br)cc1CSC(=N)N here?
**A.** 58.7% (active)

**Q.** For COc1ccc(C(=O)NC2CC(C)(C)Cc3c2cnn3-c2ccccc2C)o1 (stereo not drawn), which inhibition is on record?
**A.** -3.9%

**Q.** For COC(=O)c1ccccc1NC(=O)CSc1n[nH]c(-c2ccncc2)n1, which inhibition is on record?
**A.** -2.72%

**Q.** Which inhibition does the source give for CCCOc1ccc(Cc2c(Cl)nc(SC)nc2NC)cc1 here?
**A.** 63.8% (active)

**Q.** With CN(Cc1cnccn1)C(=O)c1cc(COc2cccc(C(F)(F)F)c2)on1 as the compound, how does the inhibition read?
**A.** -2.96%

**Q.** CC(C)CNc1cccc2c1S(=O)(=O)N[C@H](CC(C)C)CO2 was tested. Which inhibition did it give?
**A.** -4.83%

**Q.** How did the inhibition turn out when CCCOc1ccc(Cc2c(O)nc(SC)[nH]c2=O)cc1C was run?
**A.** -4.3%

**Q.** How did the inhibition turn out when CC(C[N+](C)(C)C)OC(N)=O (stereo not drawn) was run?
**A.** -2.23%

**Q.** How did the inhibition turn out when COC(=O)C1=C(C)N(Cc2ccccc2C(F)(F)F)C(=NCc2ccc(OC)cc2)NC1c1cccc(C(F)(F)F)c1 (stereo not drawn) was run?
**A.** -3.7%

**Q.** For COc1cc(Nc2nc3ccc(Cl)cc3n3cnnc23)cc(OC)c1OC, which inhibition is on record?
**A.** -10.3%

**Q.** O=C(NCc1ccccc1)[C@@H]1CCCN1C(=O)[C@@H](NS(=O)(=O)c1ccc(F)cc1F)C1CCCCC1 was tested. Which inhibition did it give?
**A.** -7.14%

**Q.** CCCCCCCCn1c2c(c(=N)c3c1CCC3)CCCC2 was tested. Which inhibition did it give?
**A.** 30.2% (active)

**Q.** With C=CCN=C1NC(c2cccc(C(F)(F)F)c2)C(C(=O)OC)=C(C)N1C (stereo not drawn) as the compound, how does the inhibition read?
**A.** -7.24%

**Q.** For COc1ccc(-c2cc(C(=O)N(C)Cc3ccc(OC)c(OC)c3OC)c3ccccc3n2)cc1OC, which inhibition is on record?
**A.** 2.03%

**Q.** c1ccc(Cc2ccc(OCCn3ccnc3)cc2)cc1 was tested. Which inhibition did it give?
**A.** 44.4% (active)

**Q.** With CCc1ccc(C2=CC(=O)CC(C)(C)C2=O)cc1 as the compound, how does the inhibition read?
**A.** -5.55%

**Q.** How did the inhibition turn out when Cc1c(Cl)cccc1NC(=O)CSc1ccc(-c2cccnc2)nn1 was run?
**A.** 14.3% (active)

**Q.** CCOc1cc(C(=O)N2CCc3cc(OC)c(OC)cc3C2)ccc1OC(F)F was tested. Which inhibition did it give?
**A.** 31.5% (active)

**Q.** For c1ccc(CNc2ncnc3[nH]ncc23)cc1, which inhibition is on record?
**A.** -4.19%

**Q.** For Nc1nonc1-n1nnc(C(=O)N/N=C/c2cc(Br)ccc2O)c1CSC1=NCCS1, which inhibition is on record?
**A.** 76.9% (active)

**Q.** How did the inhibition turn out when O=C(NNC(=O)c1ccc(-n2cncn2)c([N+](=O)[O-])c1)c1ccccc1 was run?
**A.** -6.89%

**Q.** For CC(C)(CNC(=O)c1ccc(Cl)c(S(=O)(=O)N2CCc3ccccc3C2)c1)N1CCOCC1, which inhibition is on record?
**A.** 98.3% (active)

**Q.** With CCOc1ccc(Br)cc1S(=O)(=O)N1CCC(C(=O)O)CC1 as the compound, how does the inhibition read?
**A.** -0.52%

**Q.** Cc1cc(OC(=O)NCCc2ccc(F)cc2)ccc1F was tested. Which inhibition did it give?
**A.** -6.58%

**Q.** How did the inhibition turn out when C=CC[C@]12C[C@@]3(O[C@H](c4ccc(C(F)(F)F)cc4)N=C3C[C@H](c3ccc(OC)cc3)[C@H]1C)N(C1CCN(Cc3ccccc3)CC1)C2=O was run?
**A.** -4.57%

**Q.** How did the inhibition turn out when CCNC(=S)Nc1ccc(OC(F)(F)F)cc1 was run?
**A.** 13.5% (active)

**Q.** Which inhibition does the source give for O=C(C(=O)N1CCC(CNS(=O)(=O)Cc2ccccc2)CC1)c1cc2ccccc2o1 here?
**A.** -6.6%

**Q.** With COCc1[nH]nc2c1C(c1ccccc1)N(c1ccccc1)C2=O (stereo not drawn) as the compound, how does the inhibition read?
**A.** -6.8%

**Q.** C[C@H](CO)N1C[C@H](C)[C@@H](CN(C)C(=O)Nc2ccccc2F)OCc2cn(nn2)CCCC1=O was tested. Which inhibition did it give?
**A.** -5.31%

**Q.** CC(=O)c1c(C)[nH]c(C(=O)COC(=O)c2cccs2)c1C was tested. Which inhibition did it give?
**A.** -4.13%

**Q.** Which inhibition does the source give for Cc1[nH]nc2c1C(c1ccc(Br)cc1)NC2=O (stereo not drawn) here?
**A.** -4.49%

**Q.** C[C@@H]1ON(C)[C@H]2C[C@H]3c4cc(N5CCOCC5)ccc4CCN3C[C@@H]12 was tested. Which inhibition did it give?
**A.** -4.65%

**Q.** Which inhibition does the source give for CC1(C)Cc2c(cnn2-c2cccc(F)c2)C(NC(=O)c2cc[n+]([O-])cc2)C1 (stereo not drawn) here?
**A.** -2.25%

**Q.** For COC(=O)Cc1nnn2c1[C@H](C)[C@H](c1ccccc1Br)OCC2, which inhibition is on record?
**A.** -3.41%

**Q.** How did the inhibition turn out when Brc1ccc(COCCc2cn(Cc3ccccc3)c3ccccc23)cc1 was run?
**A.** 3.44%

**Q.** For OC[C@@H]1CN(Cc2ccc(F)cc2)C[C@H](n2cnc3c(NC4CCCC4)ncnc32)O1, which inhibition is on record?
**A.** -2.96%

**Q.** How did the inhibition turn out when COc1ccc(NS(=O)(=O)c2cc(NC(=O)c3ccc(S(=O)(=O)N(C)C)cc3)ccc2N2CCOCC2)cc1 was run?
**A.** -5.13%

**Q.** With COc1cc2c(cc1OC)CN(C(=O)c1cc(S(=O)(=O)N3CCCCC3)ccc1Cl)CC2 as the compound, how does the inhibition read?
**A.** -3.04%

**Q.** How did the inhibition turn out when CC(C)[C@@H](C)/C=C/[C@@H](C)[C@H]1CC[C@@H]2[C@]1(C)CCC1[C@]23C=C[C@]2(C[C@@H](O)CC[C@]12C)N(c1ccc([N+](=O)[O-])cn1)O3 (stereo partly drawn) was run?
**A.** 2.02%

**Q.** Which inhibition does the source give for CC(=O)c1c(C)[nH]c(C(=O)COC(=O)c2cccc(S(=O)(=O)N(C)c3ccccc3)c2)c1C here?
**A.** 78.8% (active)

**Q.** For COc1cc(C(=O)Nn2c(O)c(C3=c4ccccc4=NC3=O)sc2=S)ccc1O, which inhibition is on record?
**A.** 19.3% (active)

**Q.** For C[C@H]1CN([C@@H](C)CO)C(=O)CCCn2nncc2CO[C@@H]1CN(C)C(=O)Nc1ccc(N2CCN(C)CC2)cc1, which inhibition is on record?
**A.** -5.34%

**Q.** Which inhibition does the source give for Cc1ccc(C)c(NC(=O)COC(=O)c2nn(C)c(=O)c3ccccc23)c1 here?
**A.** -2.16%

**Q.** Which inhibition does the source give for Cc1cccc(N2CCN(C(c3ccccc3)c3nnnn3CC3CCCO3)CC2)c1C (stereo not drawn) here?
**A.** -2.6%

**Q.** How did the inhibition turn out when C=CCN1C(=O)N(Cc2ccccc2)c2ccccc2S1(=O)=O was run?
**A.** -6.64%

**Q.** How did the inhibition turn out when Cc1occc(=O)c1OCc1ccc(F)cc1 was run?
**A.** 5.85%

**Q.** Which inhibition does the source give for Nc1ncnc2c1ncn2[C@@H]1O[C@H](C(=O)NCC(F)(F)F)[C@@H](O)[C@H]1O here?
**A.** -9.69%

**Q.** For O=C(Cc1ncc(C(F)(F)F)cc1Cl)Nc1cccc(Br)c1, which inhibition is on record?
**A.** 2.24%

**Q.** How did the inhibition turn out when C#CCN([C@@H](C)C(=O)OCC)S(=O)(=O)c1ccc(Br)cc1F was run?
**A.** -6.91%

**Q.** Which inhibition does the source give for COc1ccc(C2CC(c3cccs3)=Nc3ccccc3S2)cc1OC (stereo not drawn) here?
**A.** -5.75%

**Q.** For O=C(NCC(=O)N(CC1CCCO1)C(C(=O)NC1CCCCC1)c1ccccc1)c1ccco1 (stereo not drawn), which inhibition is on record?
**A.** -3.5%

**Q.** For Cc1cc(C(=O)OCC(=O)N2c3ccccc3NC(=O)C2(C)C)c(C)n1-c1ccccc1, which inhibition is on record?
**A.** -4.87%

**Q.** How did the inhibition turn out when CCCC(=O)N1CCC1(C)C(=O)Nc1ccc(-n2cncn2)cc1 (stereo not drawn) was run?
**A.** -6.01%

**Q.** O=C(Nc1ccc(CSc2ccccc2)cc1)c1ccc(CN2CCOCC2)cc1 was tested. Which inhibition did it give?
**A.** 95.3% (active)

**Q.** How did the inhibition turn out when CN[C@H]1C[C@H]2c3[nH]c4c(-c5ccccc5)cccc4c3CCN2C(=O)[C@H]1[C@H](C)O was run?
**A.** -8.33%

**Q.** Which inhibition does the source give for Cc1c(N=Nc2ccc(N(C)C)cc2)c(=O)n(-c2ccccc2)n1C here?
**A.** 4.41%

**Q.** COc1ccccc1Cc1c(-c2ccc(F)cc2)nc2ccc(C)cn12 was tested. Which inhibition did it give?
**A.** -8.12%

**Q.** How did the inhibition turn out when COC(=O)N1Cc2ccnnc2CC1c1ccccc1Br (stereo not drawn) was run?
**A.** 1.18%

**Q.** Which inhibition does the source give for COc1ccc(C2Nc3ccccc3C(=O)N2c2ccc(Cl)cc2)cc1Cn1cc([N+](=O)[O-])cn1 (stereo not drawn) here?
**A.** 28.1% (active)

**Q.** For Cc1nc(NC(=O)C(C)(C)C)sc1[N+](=O)[O-], which inhibition is on record?
**A.** -6.84%

**Q.** With Fc1cccc2ncnc(OCc3ccccc3)c12 as the compound, how does the inhibition read?
**A.** -3.41%

**Q.** N#Cc1ccc(OCCCN2CCC(C(O)(c3ccccc3)c3ccccc3)CC2)c(F)c1 was tested. Which inhibition did it give?
**A.** -9.27%

**Q.** For Brc1ccc(OCCn2ccnc2)cc1, which inhibition is on record?
**A.** 0.74%

**Q.** Which inhibition does the source give for Cn1nccc1C(=O)NC1CCCc2c1cnn2-c1ccccc1F (stereo not drawn) here?
**A.** 103% (active)

**Q.** For C[C@@H]1CN([C@H](C)CO)C(=O)CCCn2cc(nn2)CO[C@H]1CN(C)C(=O)Nc1ccc(N2CCCCC2)cc1, which inhibition is on record?
**A.** -3.62%

**Q.** How did the inhibition turn out when O=C(NCCSCc1ccccc1)c1ccc(Cl)c(S(=O)(=O)N2CCOCC2)c1 was run?
**A.** -7.04%

**Q.** With Nc1ncnc2c1ncn2[C@@H]1O[C@H](C(=O)N2CCSC2)[C@@H](O)[C@H]1O as the compound, how does the inhibition read?
**A.** -5.85%
